# Screens: PubChem, The Scripps Research Institute Molecular Screening Center
# DAX1 inh-1: inhibitors of human orphan nuclear receptor DAX1 (NR0B1); HEK293 Gal4-DAX1 luciferase reporter, luminescence; inhibition, % at 6.75 µM; 340,000 compounds, 0.99% hits; AID 504766;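 active means inhibition above the mean over all tested compounds plus 3 SD, cut at about 4.2% in these data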;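 further: 0% = DAX1-transfected cells with DMSO and 100% = empty-vector control cells with DMSO; inhibition shows as a rise in luminescence from relieved DAX1 repression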
# Target sequence (P51843 207-470 limits assumed): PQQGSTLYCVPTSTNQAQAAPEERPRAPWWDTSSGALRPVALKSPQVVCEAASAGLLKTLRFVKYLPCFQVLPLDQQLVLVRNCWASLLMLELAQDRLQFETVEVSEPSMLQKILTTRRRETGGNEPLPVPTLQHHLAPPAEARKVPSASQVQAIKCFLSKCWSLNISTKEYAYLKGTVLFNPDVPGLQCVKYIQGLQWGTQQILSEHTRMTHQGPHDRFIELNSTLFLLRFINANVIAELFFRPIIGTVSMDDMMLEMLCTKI
# hcDAF12 agonist: H. contortus DAF-12 activation, primary screen | HEK293 hcDAF-12 lit1-tk-luc reporter, luminescence; 0% DMSO, 100% Δ7-dafachronic acid | AID 652067 | 370,000 compounds, 1.4% hits | activation, % at 6.8 µM;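 active means activation above the mean of all tested compounds plus 3 SD, cut at about 5.5% in these data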;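 further: 100% = response to 3 µM Δ7-dafachronic acid high control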
# hgDAF-12 ag: activates the H. glycines DAF-12 receptor ligand-binding domain; HEK293 GAL4-hgDAF12 UAS-luciferase reporter, agonist luminescence; normalized to butyrate control; activation, % at 6.8 µM; 370,000 compounds, 1.8% hits;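 active means activation above a cutoff set at the mean of all screened compounds plus 3 SD, cut at about 10% in these data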;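 further: 0% = DMSO wells and 100% = sodium butyrate wells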
# DAX1 inh-2: inhibitors of DAX1 repression of SF-1 activated StAR promoter; HEK293T StAR-luciferase reporter, SF-1/DAX-1 repression relief; inhibition, % at 6.8 µM; 370,000 compounds, 1.1% hits;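 active means inhibition above the mean over all tested compounds plus 3 SD, cut at about 3.6% in these data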;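 further: 0% = DAX-1 cells with DMSO and 100% = cells lacking DAX-1 with DMSO; higher inhibition means more luminescence from relief of DAX-1 repression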
# SMARCA2 act: increases SMARCA2 function in MMTV reporter cells; MG213 cells, MMTV-luciferase reporter, dexamethasone, overnight; activation, % at 9.1 µM; 370,000 compounds, 1% hits; AID 652017; in the data active means activation above about 7.8%;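 further: 0% = vehicle wells and 100% = reference activator wells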
# ssDAF12 agonist: activates DAF-12 receptor from parasite S. stercoralis; HEK293 ssDAF-12/GRIP1 lit1-tk-luc reporter, luminescence; % of 3 µM dafachronic acid response; activation, % at 6.8 µM; 370,000 compounds, 1% hits;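 active means activation above the mean over all tested compounds plus 3 SD, cut at about 0.9% in these data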;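 further: 0% = DMSO-only wells and 100% = 3 µM delta7-dafachronic acid wells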
# LXR ag: counter-screen for hcDAF-12 agonists: agonists of human LXR-beta | HEK293 Gal4-LXR tk-luc reporter, luminescence, 24 h; normalized: DMSO 0%, positive control 100% | shares compounds with hcDAF12 agonist | activation, % at 6.8 µM | 3,400 tested, under 10 active;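 active means mean percent activation of the reporter above a cutoff set as the average over tested compounds plus their standard deviation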
# Target sequence (P55055 whole entry, looked up, the tested form may be a part): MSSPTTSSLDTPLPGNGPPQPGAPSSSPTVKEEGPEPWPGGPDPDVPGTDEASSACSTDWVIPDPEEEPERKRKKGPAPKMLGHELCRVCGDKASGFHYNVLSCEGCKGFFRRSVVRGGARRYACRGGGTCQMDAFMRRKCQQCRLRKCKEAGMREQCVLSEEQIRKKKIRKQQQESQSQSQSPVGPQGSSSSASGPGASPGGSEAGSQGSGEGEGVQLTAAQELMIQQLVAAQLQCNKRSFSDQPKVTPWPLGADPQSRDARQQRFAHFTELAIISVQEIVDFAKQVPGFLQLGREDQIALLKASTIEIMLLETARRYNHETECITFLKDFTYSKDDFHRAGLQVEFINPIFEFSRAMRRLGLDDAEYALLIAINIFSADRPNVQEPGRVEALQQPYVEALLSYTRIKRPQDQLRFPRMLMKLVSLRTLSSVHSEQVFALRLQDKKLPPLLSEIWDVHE
# hcDAF12 conf: hcDAF-12 agonism, confirmation assay | activation, % at 6.8 µM | shares compounds with hcDAF12 agonist | 3,400 compounds, 61% hits | HEK293 hcDAF-12 lit1-tk-luc reporter, luminescence; % of Δ7-dafachronic acid response;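 active means mean activation across triplicate tests above the threshold derived from the earlier primary screen, cut at about 5.5% in these data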;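 further: 0% = DMSO only wells and 100% = 3 µM Δ7-dafachronic acid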
# hgDAF12 conf: confirmation of H. glycines DAF-12 agonists; shares compounds with hgDAF-12 ag; HEK293 GAL4-hgDAF12 luciferase reporter, agonist mode; percent of butyrate response; activation, % at 6.8 µM; 3,300 compounds, 80% hits; AID 743050;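 active means mean activation over triplicate wells above the hit cutoff derived from the earlier primary screen, cut at about 11% in these data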;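 further: 0% = DMSO low control and 100% = 2 mM sodium butyrate high control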
# LXR ag 2: activates human LXR-beta, counter-screen for DAF-12 agonists; shares compounds with hgDAF-12 ag; HEK293 Gal4-LXR luciferase reporter, 24 h; activation, % at 6.8 µM; 3,300 tested, under 10 active;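 active means mean activation of the triplicate above a set limit carried over from the primary screen, none filed active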
# * hit, by the source's call; . = not tested or not shown. Compounds with a hit are over-represented: about 4.8% of the library has one in this group of screens.
SMILES,DAX1 inh-1,hcDAF12 agonist,hgDAF-12 ag,DAX1 inh-2,SMARCA2 act,ssDAF12 agonist,LXR ag,hcDAF12 conf,hgDAF12 conf,LXR ag 2
O=C(CN1CCN(c2nc(-c3ccccc3)cs2)CC1)NNC(=O)c1ccc(Br)cc1,-0.1,0.4,-0.7,0.5,-0.8,-1.1,.,.,.,.
N/C(=N\OC(=O)COc1ccc(Br)cc1Cl)c1ccccn1,-1.4,9.8*,7.8,4.2*,4.7,0.1,1.3,7.6*,.,.
Cc1ccnc(Nc2nc(-c3ccccc3)cs2)c1,3.7,7.8*,15.2*,1.4,3.6,0.7,1.6,5.9*,15.5*,1.1
Cc1cccc(C(=O)n2c(=S)nc3cc(C)ccn32)c1,4.6*,6.6*,15.7*,3.7*,3.3,0.7,1.1,6.6*,13.3*,1.3
Cc1cc(C)cc(NC(=O)CN2CCN(CCN=CC3=C(O)CC(C)(C)CC3=O)CC2)c1,-0.9,-0.5,-0.8,-0.5,2.6,-0.8,.,.,.,.
c1ccc(OCc2nc3ccccc3s2)cc1,5.8*,8.6*,13.9*,3.3,4.1,1.6*,0.9,5.9*,17.9*,1.0
CNc1nc2c(-c3ccc(Cl)cc3)nnn2c2ccccc12,0.1,2.6,2.3,0.2,-1.0,-0.6,.,.,.,.
CCOC(=O)c1c(C)oc2c1c(C(c1cccnc1)N1CCCCC1)c(O)c1ccccc12 (stereo not given),3.8,10.5*,14.2*,2.5,6.7,1.8*,0.7,6.8*,5.3,0.3
COC(=O)c1ccc(/C=N\N2CCN(Cc3ccc(C)cc3)CC2)cc1,-0.6,-1.1,3.6,0.2,0.1,-1.7,.,.,.,.
CCOc1ccccc1NC(=O)CN(C)S(=O)(=O)c1ccc(OC)c(C)c1,-1.3,-1.5,-1.1,0.0,-2.7,-1.0,.,.,.,.
Cc1ccc2nc3sc(C(=O)NCc4ccco4)c(N)c3cc2c1,-1.3,8.1*,13.3*,4.3*,7.4,0.7,1.3,3.5,20.5*,1.1
Cc1cc(C)c(C#N)c(SCc2nc3ccccc3[nH]2)n1,4.8*,17.9*,14.8*,3.5,-0.9,3.6*,1.0,11.4*,11.7*,0.4
Cc1ccc(C(=O)Nc2cccc(-c3ccc(N4CCOCC4)nn3)c2)cc1C,-2.0,0.8,5.7,1.6,-0.6,-0.2,.,.,.,.
COc1ccc(CC(=O)OCC(=O)c2ccc[nH]2)cc1,0.5,-0.3,2.9,-0.5,-0.4,-0.4,.,.,.,.
CN(C)c1nc(NC(C)(C)C)nc(NC(C)(C)C)n1,0.0,-1.4,-5.2,0.2,-1.3,-1.3,.,.,.,.
Nc1nc(Nc2ccccc2)nc2ccccc12,0.3,9.9*,14.7*,3.6*,-2.0,1.7*,1.2,5.3,16.3*,1.1
O=C(CCc1nnc(CCc2ccccc2)o1)N1CCCCC1CCn1cccn1 (stereo not given),0.5,0.1,1.7,-0.8,-3.4,-1.2,.,.,.,.
CCCOc1ccc(C(=O)Nc2ccc(N(C)C)cc2)cc1,-0.7,-2.2,3.2,-0.3,1.3,-1.3,.,.,.,.
Cc1ccccc1N/C(=N/S(=O)(=O)c1cc(F)ccc1F)c1ccccc1,0.5,0.1,-1.6,0.1,-0.5,-0.6,.,.,.,.
CN(C)c1cc(Nc2ccc(O)cc2)c([N+](=O)[O-])c2nonc12,0.0,0.9,5.8,0.0,-0.9,0.6,.,.,.,.
O=C(c1ccco1)N1CCN(c2ccc([N+](=O)[O-])cc2F)CC1,0.1,-0.1,1.0,-0.7,-0.4,-1.4,.,.,.,.
Cc1ccc(NC(=O)CSc2ncc(-c3ccccc3)n2C(=O)c2ccccc2)cc1,-0.1,1.7,1.3,-0.1,-0.1,-1.0,.,.,.,.
O=C(N/N=C/c1cccc2ccccc12)c1cccs1,4.5*,8.2*,16.5*,3.0,0.0,0.8,0.8,7.3*,16.0*,0.7
Cc1nc(-c2ccc3c(c2)OCCCO3)cs1,3.0,6.6*,13.4*,1.8,5.1,-0.4,1.2,4.8,18.5*,0.6
CC1CCCC(C)N1NC(=O)c1cccc(S(=O)(=O)N2CCc3ccccc32)c1 (stereo not given),1.5,0.3,0.1,0.2,0.3,-1.2,.,.,.,.
SMILES,DAX1 inh-1,hcDAF12 agonist,hgDAF-12 ag,DAX1 inh-2,SMARCA2 act,ssDAF12 agonist,LXR ag,hcDAF12 conf,hgDAF12 conf,LXR ag 2
N#C/C(=C\c1ccccc1O)C(=O)Nc1cccnc1,1.8,0.5,4.2,0.9,5.2,-0.6,.,.,.,.
COc1ccc(-c2csc(Nc3cccc(C)n3)n2)cc1,8.7*,6.8*,14.0*,2.8,5.9,1.0*,1.0,4.5,18.6*,0.9
CC(=O)Nc1cc2nn(-c3ccccc3)nc2cc1C,-1.3,7.0*,18.1*,2.5,7.4,1.4*,1.8,5.4,18.6*,0.7
Cc1ccc(N/C=C(/C#N)c2ccsc2)cc1C,3.4,7.2*,15.3*,2.2,7.5,1.5*,1.4,8.1*,21.8*,1.0
CCNC(=S)/N=C(\N)Nc1nc(C)c2cc(C)ccc2n1,4.6*,6.6*,14.1*,4.3*,4.6,-0.2,1.0,7.6*,12.6*,0.5
Oc1ccc(-c2csc(Nc3ncccn3)n2)cc1,0.7,7.0*,18.2*,3.1,5.6,0.1,1.6,8.4*,10.1,1.2
Cc1noc(/C=C/N(C)C)c1S(=O)(=O)N1CCCC(C(=O)NC2CCCCC2)C1 (stereo not given),0.8,1.0,-0.2,-0.8,-1.9,-0.1,.,.,.,.
Nc1nc(Nc2ccc(Cl)cc2)nc2ccccc12,-1.4,14.2*,13.8*,2.1,6.0,2.5*,1.8,12.3*,21.6*,1.4
Clc1cccc(-c2nnc(-c3ccccc3)o2)c1,1.2,14.3*,15.8*,2.4,7.2,1.9*,1.5,11.4*,22.8*,1.1
CCCS(=O)(=O)NCc1cn2c(C)csc2n1,3.6,10.3*,15.0*,3.8*,2.4,1.1*,0.3,3.8,6.4,0.2
Cn1c(SCc2ccccc2F)nc2cccnc21,3.3,8.0*,14.3*,1.5,4.1,0.2,0.9,5.7*,17.7*,0.8
